Sampled rows, rich in hits. Any-hit rate of the full collection: about 2.8%.
CF NFkB block = inhibitors of cystic fibrosis induced NF-kB. inhibition, % at 5 µM. KKLEB NF-kB-GFP reporter, PAF-induced, GFP fluorescence overnight. 360,000 tested, 0.86% active;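 active means at least 50% inhibition at 5 µM, scaled per plate between neutral and stimulator controls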;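 further: PAF is a Pseudomonas aeruginosa culture filtrate used as stimulus; plate controls were PAF-stimulated DMSO wells for no effect and unstimulated DMSO wells for full effect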
Peg3 prom inh = reduces Peg3 promoter-driven luciferase expression in HeLa; HeLa PEG-Prom luciferase reporter, luminescence, overnight; inhibition, % at 20 µM; 360,000 tested, 1.7% active; AID 588405;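 active means inhibition of at least 50% at 20 µM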
KKLEB cytotox = reduces viability of KKLEB cystic fibrosis airway cells; KKLEB CF airway cells viability, ATPlite luminescence, overnight; active compounds read low; cells stimulated with P. aeruginosa culture filtrate; activity change (cytotoxicity), % at 5 µM; 360,000 tested, 0.36% active;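 active means corrected activity change at or below -50% at 5 µM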
HIF-2a inh = blocks HIF-2a reporter activity | AID 624352 | 360,000 tested, 0.72% active | 786-0 RCC cells HIF-2a reporter, luciferase luminescence, overnight | inhibition, % at 18.8 µM;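 active means inhibition of the luminescence signal of 40% or more relative to plate controls, in a single-dose primary screen at 18.75 µM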
TRPM1 prom inh = MITF TRPM1 promoter inhibition in SK-MEL-5 cells; inhibition, % at 12.5 µM; 330,000 tested, 0.83% active; AID 488899; SK-MEL-5 TRPM1 promoter luciferase, 24 h;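 active means mean inhibition across replicates of 60% or more, whatever share of single replicates reaches that level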
Shn3 3UTR inh = inhibitors of Schnurri-3 3'UTR reporter in osteoblasts; Clone20 osteoblast Shn3 3'UTR firefly luciferase, 24 h; inhibition, % at 12.5 µM; 360,000 tested, 0.52% active; AID 588674;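 active means mean inhibition of at least 75% with every replicate also reaching 75%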;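 further: 0% = median of neutral control wells and 100% = pilot-screen positive control compound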
Active calls of the source: *; x = not tested or not shown.

SMILES | CF NFkB block | Peg3 prom inh | KKLEB cytotox | HIF-2a inh | TRPM1 prom inh | Shn3 3UTR inh
CC1=NN(c2nc(-c3ccc(C)cc3)cs2)C(=O)C1N=Nc1cccc(O)c1 (stereo not given) | 41 | 27 | 9 | -21 | 7 | 27
CC(C)(C)C1N=C(c2ccc3ccccc3c2)OC1=O (stereo not given) | -4 | 6 | -5 | 4 | 7 | -16
O=C(/C=C/c1ccc([N+](=O)[O-])s1)N1CCCC1 | 3 | 29 | -1 | 8 | 85* | -3
CCc1nc2c(OCc3cccc(OC)c3)cccn2c1N(C)C(=O)c1ccccc1F | -10 | 25 | 4 | 16 | x | 2
CCOc1ccc(-c2cn3ccccc3n2)cc1 | -25 | -83 | -51* | -79 | 19 | 0
N#Cc1c(Nc2ccccc2)[n+]([O-])c2ccc(Cl)cc2[n+]1[O-] | -3 | -34 | -5 | -74 | 72* | 84
CCn1nnc2cc(C(=O)Nc3cc(S(C)(=O)=O)ccc3Cl)ccc21 | 0 | 2 | 5 | -6 | -13 | 23
O=C(Nc1ccccc1N1CCCC1)c1ccc([N+](=O)[O-])o1 | 46 | 31 | -16 | 18 | 54 | 0
COc1cccc2c1C(=O)O/C2=C/c1ccc2c(c1)OCO2 | 42 | -31 | -73* | -191 | -5 | 16
COc1ccc([N+](=O)[O-])cc1COc1ccc2c(-c3ccccc3)cc(=O)oc2c1 | 67* | 16 | -52* | 17 | -8 | 2
COc1cc(C#Cc2c(-c3cncn3C)n(C)c3ccc(-c4cc(OC)c(OC)c(OC)c4)cc23)cc(OC)c1 | 37 | 25 | 9 | -1 | 12 | 68
C=CS(=O)(=O)N(Cc1ccccc1)[C@H](CO)CC(C)C | -14 | 5 | -1 | 16 | 7 | 1
CCOC(=O)c1cc2sccc2n1CC(=O)N1c2ccccc2CC1C (stereo not given) | 2 | 72* | 6 | 14 | 63* | -5
N/C(=N\N=C/c1ccc(F)cc1)N/N=C\c1ccc(F)cc1 | 0 | 23 | -16 | -99 | 10 | 14
COc1ccc(NC(=O)/C=C/c2cc(Br)ccc2OC)cc1 | -13 | 10 | -8 | -11 | 23 | 1
Cc1ccc2nc3sc(C(=O)N4CCOCC4)c(N)c3cc2c1 | 0 | -162 | -2 | -164 | 69* | 52
O=C(NCCNC(=O)Oc1cccc2ccccc12)Oc1cccc2ccccc12 | 19 | -95 | -11 | -75 | 19 | 90*
CC(=O)NC12CC3CC(C1)CC(C(=O)NCc1ccc(C)cc1)(C3)C2 | 12 | 5 | 0 | 9 | 2 | -3
COC(=O)[C@@]1(C)[C@H]2C(=O)N(Cc3ccccc3)C(=O)[C@H]2[C@H]2CN=C(SCc3ccc(C#N)cc3)N21 | -12 | 4 | 0 | 10 | -4 | -12
CCc1ccc(OCC(O)CN2CCC(CN3C(=O)c4cccc5cccc(c45)C3=O)CC2)cc1 (stereo not given) | 23 | 109* | -28 | 27 | 57 | 64
CC1=CC2=NC(=O)/C(=C\c3ccc(-c4cccc(Cl)c4)o3)C(=N)N2O1 | 4 | 57* | -10 | 12 | 33 | 18
COc1cc(Nc2nc(-c3ccccc3)c3cc(C)ccc3n2)cc(OC)c1OC | -47 | 12 | 6 | -10 | 11 | 84*
N=c1c2c(ncn1Cc1ccco1)Oc1c(ccc3ccccc13)C2c1ccccc1 (stereo not given) | 34 | 80* | -31 | -51 | 15 | 9
COC(=O)c1ccc(CN(c2ccccn2)S(=O)(=O)c2ccccc2)cc1 | 7 | 8 | -8 | 6 | 3 | 11
Cc1ccc(-c2nn(CC(=O)NCc3cc(-c4nn(C)c(=O)c5ccccc45)ccc3C)c(=O)c3ccccc23)cc1 | 0 | 70* | 8 | 2 | 82* | 81
SMILES | CF NFkB block | Peg3 prom inh | KKLEB cytotox | HIF-2a inh | TRPM1 prom inh | Shn3 3UTR inh
COc1ccc(Nc2ncc(C(=O)O)c3ccccc23)cc1 | 17 | 6 | -6 | -30 | -8 | 6
Cc1ccc(NC(=S)N/N=C/c2ccc(Cl)c([N+](=O)[O-])c2)cc1 | -13 | 86* | 17 | -19 | -9 | 1
Cc1ccc(NC(=S)N/N=C/c2c(Cl)cccc2Cl)c(C)c1 | 50* | -103 | -8 | -145 | -9 | 23
CCOC(=O)C1(C(N)=O)OC1(c1ccc(Cl)cc1)c1ccccc1Cl (stereo not given) | -9 | 69* | 10 | -1 | 0 | -33
CCNc1nnc(SCC(=O)N2c3ccccc3NC(=O)CC2C)s1 (stereo not given) | -4 | 7 | 21 | 4 | 0 | -15
O=C(O)c1cc(-c2ccccc2)n(-c2ccc(F)cc2)n1 | -22 | 78* | 1 | 25 | -4 | 2
CCN(CC)CCCNc1nc2ccccc2[nH]1 | -26 | -11 | 16 | 5 | 3 | -12
OC(COCC(F)(F)C(F)(F)C(F)(F)C(F)F)Cn1c2ccc(Cl)cc2c2cc(Cl)ccc21 (stereo not given) | 46 | 63* | -17 | -7 | 2 | 8
O=C(CC(=O)c1cc(Cl)ccc1O)c1ccccc1 | -28 | -195 | 0 | -294 | -16 | -24
CN(C(=O)COC(=O)CNC(=O)c1ccc(C(C)(C)C)cc1)c1c(N)n(Cc2ccccc2)c(=O)[nH]c1=O | 9 | -13 | -6 | -5 | -18 | -24
O=C(OCc1ccccc1)c1ccc(NCc2cc(O)ccc2O)cc1 | 81* | 92* | -56* | 78* | 81* | 99*
O=C(CCC(=O)c1ccc(F)cc1)NC1CCCN(Cc2ccccc2F)C1 (stereo not given) | -10 | 10 | 8 | 12 | 8 | -3
Cc1ccc(N2CC(NC(=O)C3CC3)CC2=O)cc1 (stereo not given) | -8 | 19 | 0 | 16 | -10 | -13
COc1ccc(CNC(=O)C(c2ccc(C)o2)N(Cc2cccs2)C(=O)Cc2cccs2)cc1 (stereo not given) | 10 | 60* | 3 | 5 | 11 | -7
Cc1ccc(/C(N)=N/OC(=O)c2ccc(C)cc2Cl)cc1 | -7 | -84 | -64* | -65 | 14 | -22
Cc1ccccc1S(=O)(=O)N(C)C[C@H]1OCc2cnnn2CCCC(=O)N([C@H](C)CO)C[C@H]1C | -3 | 7 | -7 | -1 | x | -4
C=CCOc1ccc(-c2nc3c(c(=O)[nH]c(=O)n3CCCC)n2C)cc1Br | 20 | 10 | -21 | 7 | -21 | 2
COC(=O)[C@]12CCCCC=C1N(Cc1cccc3ccccc13)C(=O)[C@H](CC(=O)NCCC(C)C)C2 | x | x | x | -19 | x | x
CN(Cc1ccccc1)CC1C2CCC(C2)C1O (stereo not given) | 0 | 3 | 1 | 19 | -3 | 4
C/C(=N/NC(=O)c1ccccn1)c1ccncc1 | 5 | -127 | 6 | -174 | -33 | -34
CC(C)(C)n1ncc2c(=O)n(Cc3cccc(Cl)c3)cnc21 | 11 | -35 | 3 | -73 | -4 | -10

From PubChem BioAssay
